Laboratory results published in PubChem BioAssay (Tox21).
Inconclusive results are not listed. Entries that show only a call come without a potency. Activity calls are given as the source filed them. Unless noted, calls follow the shape of the dose curve; as a rule, active = well fitted curve in the direction sought with a large enough effect in the repeat runs; inconclusive = weak or mixed curves; inactive = no such curve, though single readings can be large; an effect the other way counts as inactive or inconclusive.

Tests used:
[1] = qHTS assay to identify small molecule antagonists of the estrogen receptor alpha (ER-alpha) signaling pathway using the BG1 cell line in the presence of 0.1 nM 17-beta-estradiol - cell viability counter screen (AID 1259241); also: nearly all actives have a fitted effect of over 40% in size
How it was run: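 Following 5 days in phenol red-free medium with charcoal-stripped serum, VM7Luc4E2 cells received test compounds alongside 0.1 nM 17beta-estradiol (final) at 37C for 22 hr. Live cells were then quantified via protease-substrate fluorescence.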

[2] = qHTS assay to identify small molecule antagonists of the androgen receptor (AR) signaling pathway using the MDA cell line in the presence of 0.5 nM R1881 - cell viability counter screen (AID 1259242); also: nearly all actives have a fitted effect of over 45% in size
How it was run: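 Concentration-response screen of compounds for toxicity in MDA-kb2 reporter cells: 16 hr at 37C with 0.5 nM R1881, endpoint live-cell protease fluorescence measured in the reporter wells.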

[3] = qHTS assay to identify small molecule HDAC inhibitors (AID 1259364); also: potency is read from the fitted curve at half-maximal effect;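 also: wild-type HCT-116 cells with endogenous class I/II HDAC activity; nearly all actives have a fitted effect of over 45% in size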
How it was run: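 Screening used wild-type human colon HCT-116 cells incubated overnight, dosed with compounds for 2 hours, and assayed with a homogeneous luminogenic HDAC I/II reagent for 30 minutes at room temperature.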

[4] = qHTS assay to identify small molecule HDAC inhibitors - cell viability counter screen (AID 1259365); also: series mostly up to about 92 µM; nearly all actives have a fitted effect of over 50% in size
How it was run: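 HCT-116 wild-type, overnight attachment; 2hr drug exposure, 37C; CellTiter-Glo luminescent ATP readout after 30min RT.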

[5] = qHTS assay to identify small molecule agonists of the sonic hedgehog signaling (Shh) pathway - cell viability counter screen (AID 1259366); also: nearly all actives have a fitted effect of over 50% in size
How it was run: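 Compounds in DMSO were pin-transferred onto 3T3 Gli1-Luc cells that had settled 4hr; plates then stood 24hr at 37C and 5% CO2. One hour before the end, CellTiter-Fluor was added and fluorescence recorded.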

[6] = qHTS assay to identify small molecule agonists of the sonic hedgehog signaling (Shh) pathway (AID 1259368; calls by dose curve;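 also: NIH/3T3-derived 3T3Gli1-Luc cells carrying a stable Gli1-driven firefly luciferase reporter; series mostly up to about 92 µM; nearly all actives have a fitted effect of over 15% in size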)
How it was run: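 Hedgehog pathway agonism scored by increased firefly luciferase luminescence in 3T3Gli1-Luc cells treated 24 hr at 37 C; detection used a 30 min room-temperature reagent incubation.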

[7] = qHTS assay to identify small molecule antagonists of the sonic hedgehog signaling (Shh) pathway (AID 1259369; calls by dose curve; also: nearly all actives have a fitted effect of over 45% in size; also: potency is read from the fitted curve at half-maximal effect)
How it was run: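 NIH/3T3 stable Gli1-Luc clone, 2,000 cells/well, 4hr settle; cpd + conditioned medium 24hr; Luc reagent 30min RT; luminescence.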

[8] = molecular target: Estrogen receptor beta (Homo sapiens) (UniProt Q92731); assay: qHTS assay to identify small molecule antagonists of the estrogen receptor beta (ER-beta) signaling pathway (AID 1259378; active = well fitted inhibition curve with a large enough effect in the signal ratio in the repeat runs, not every such curve was filed as active; the % refers to the signal ratio; also: potency is read from the fitted curve at half-maximal effect)
How it was run: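 ER-beta-UAS-bla HEK293T cells in 2% charcoal-stripped FBS medium treated with compound plus 1nM final 17-beta-estradiol for 16 hr at 37C. Beta-lactamase reporter read by FRET substrate fluorescence after 2 hours at room temperature.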

[9] = qHTS assay to identify small molecule agonists of the androgen receptor (AR) signaling pathway in the presence of an antagonist - cell viability counter screen (AID 1259379); also: nearly all actives have a fitted effect of over 25% in size; also: potency is read from the fitted curve at half-maximal effect
How it was run: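 MDA-kb2 viability measured by CellTiter-Fluor fluorescence in the same wells as the luciferase signal; nilutamide 3.0uM final; 15-point compound titration; 16 hr at 37C.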

[10] = qHTS assay to identify small molecule agonists of the estrogen receptor beta (ER-beta) signaling pathway - cell viability counter screen (AID 1259380); also: nearly all actives have a fitted effect of over 30% in size
How it was run: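 Measured: luminescence from CellTiter-Glo after 30 min at room temperature, added to wells already read for the LiveBLAzer FRET reporter (2 hr substrate); ER-beta-UAS-bla HEK293T cells had 16 hr compound treatment at 37C, 5% CO2.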

[11] = qHTS assay to identify small molecule antagonists of the estrogen receptor beta (ER-beta) signaling pathway - cell viability counter screen (AID 1259382); also: series mostly up to about 92 µM; nearly all actives have a fitted effect of over 55% in size
How it was run: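 Readout: luminescence, CellTiter-Glo, same wells as bla assay. System: ER-beta-UAS-bla GripTite HEK293T, 2% charcoal-stripped FBS. Exposure: compounds plus 1nM 17-beta-estradiol, 16 hr, 37C.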

[12] = molecular target: Thyrotropin receptor (Homo sapiens) (UniProt P16473); assay: qHTS assay to identify small molecule antagonists of the thyroid stimulating hormone receptor (TSHR) signaling pathway (AID 1259385; calls by dose curve; also: nearly all actives have a fitted effect of over 20% in size)
How it was run: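 TSHR-HEK293 cells (800/well) plated 18 h, then compounds with Ro20-1724 and TSH at 1.5 ng/mL final, 30 min at room temperature. cAMP quantified by HTRF (cAMP-d2/anti-cAMP-cryptate, 1 h); 15 concentrations in triplicate.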

[13] = molecular target: Estrogen receptor (Homo sapiens) (UniProt P03372); assay: qHTS assay to identify small molecule antagonists of the estrogen receptor alpha (ER-alpha) signaling pathway using the BG1 cell line in the presence of 0.1 nM 17-beta-estradiol (AID 1259244); also: nearly all actives have a fitted effect of over 50% in size
How it was run: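 Compounds were tested against 0.1 nM (final) 17beta-estradiol in VM7Luc4E2 cells, which express full-length ER-alpha and an ERE-luciferase reporter; luminescence was recorded following 22 h exposure.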

[14] = qHTS assay to identify small molecule phospholipidosis (PLD) inducers (AID 1259344; active = well fitted curve in the direction sought with a large enough effect; an effect the other way counts as inactive or inconclusive)
How it was run: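 Read-out is LipidTOX Red fluorescence (ex 595/em 615) imaged in HepG2 cells after 24 h compound exposure at 37 C, with Hoechst nuclear counterstain (ex 352/em 461) allowing per-cell normalisation.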

[15] = molecular target: Estrogen receptor beta (Homo sapiens) (UniProt Q92731); assay: qHTS assay to identify small molecule agonists of the estrogen receptor beta (ER-beta) signaling pathway (AID 1259377; active = well fitted activation curve with a large enough effect in the signal ratio in the repeat runs, not every such curve was filed as active; the % refers to the signal ratio)
How it was run: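 qHTS in ER-beta-UAS-bla HEK293T cells: 6 hr settling, then 16 hr compound at 37C, then LiveBLAzer substrate 2 h at RT before fluorescence reading.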

[16] = molecular target: Estrogen receptor (Homo sapiens) (UniProt P03372); assay: qHTS assay to identify small molecule agonists of the estrogen receptor alpha (ER-alpha) signaling pathway in the presence of an antagonist (AID 1259383; calls by dose curve; also: top concentration of the series differs between compounds; nearly all actives have a fitted effect of over 15% in size)
How it was run: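 Quantitative HTS confirmation: compounds titrated at 15 concentrations onto estrogen-deprived VM7Luc4E2 cells carrying a four-ERE luciferase construct, with ICI-182,780 present at 10.0nM final. Signal is luminescence after 22hr exposure.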

[17] = qHTS assay to identify small molecule antagonists of the sonic hedgehog signaling (Shh) pathway - cell viability counter screen (AID 1259367); also: nearly all actives have a fitted effect of over 55% in size
How it was run: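 Fluorescence read-out (CellTiter-Fluor, 1 hr at 37C) taken after 23 hr compound treatment of 3T3 Gli1-Luc cells stimulated with conditioned medium. Cells were seeded at 2,000 per well and pre-incubated 4 hr.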

[18] = qHTS assay to identify small molecule agonists or antagonists of the thyroid stimulating hormone receptor (TSHR) signaling pathway - wild type cell line counter screen (AID 1259384; calls by dose curve)
How it was run: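 Wild-type Hek293 cells, 800/well, 18 h at 37C, then compound with Ro20-1724 for 30 min RT. cAMP by HTRF (cAMP-d2/anti-cAMP cryptate), 1 h RT, fluorescence read. 15 concentrations, triplicates.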

[19] = molecular target: Androgen receptor (Homo sapiens) (UniProt P10275); assay: qHTS assay to identify small molecule agonists of the androgen receptor (AR) signaling pathway in the presence of an antagonist (AID 1259381; calls by dose curve; also: nearly all actives have a fitted effect of over 15% in size)
How it was run: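 Luminescent ONE-Glo read, 30min at room temperature, follows 16hr compound exposure (15 concentrations) of MDA-kb2 cells at 37C, 0% CO2, with nilutamide added at 3.0uM final.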

Sequence of Thyrotropin receptor (Homo sapiens) (P16473 whole entry, looked up): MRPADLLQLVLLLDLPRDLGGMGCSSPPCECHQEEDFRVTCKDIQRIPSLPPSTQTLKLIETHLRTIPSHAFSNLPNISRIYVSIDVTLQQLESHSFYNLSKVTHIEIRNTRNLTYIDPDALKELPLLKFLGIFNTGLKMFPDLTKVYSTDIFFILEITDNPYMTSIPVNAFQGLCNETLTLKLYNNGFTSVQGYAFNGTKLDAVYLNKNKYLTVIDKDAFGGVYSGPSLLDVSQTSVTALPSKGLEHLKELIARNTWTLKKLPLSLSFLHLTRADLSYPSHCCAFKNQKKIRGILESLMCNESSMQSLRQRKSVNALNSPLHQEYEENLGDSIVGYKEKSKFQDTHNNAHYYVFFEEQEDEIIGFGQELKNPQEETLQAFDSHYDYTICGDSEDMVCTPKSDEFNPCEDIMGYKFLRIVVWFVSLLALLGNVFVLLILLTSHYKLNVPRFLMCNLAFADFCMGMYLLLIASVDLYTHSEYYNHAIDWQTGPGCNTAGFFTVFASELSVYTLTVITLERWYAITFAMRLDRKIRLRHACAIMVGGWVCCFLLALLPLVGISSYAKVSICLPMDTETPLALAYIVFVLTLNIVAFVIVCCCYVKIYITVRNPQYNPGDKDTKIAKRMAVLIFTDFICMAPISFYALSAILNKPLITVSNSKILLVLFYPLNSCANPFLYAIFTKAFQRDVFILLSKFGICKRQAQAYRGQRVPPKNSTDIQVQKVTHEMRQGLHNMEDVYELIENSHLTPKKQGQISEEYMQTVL
Sequence of Estrogen receptor beta (Homo sapiens) (Q92731 whole entry, looked up): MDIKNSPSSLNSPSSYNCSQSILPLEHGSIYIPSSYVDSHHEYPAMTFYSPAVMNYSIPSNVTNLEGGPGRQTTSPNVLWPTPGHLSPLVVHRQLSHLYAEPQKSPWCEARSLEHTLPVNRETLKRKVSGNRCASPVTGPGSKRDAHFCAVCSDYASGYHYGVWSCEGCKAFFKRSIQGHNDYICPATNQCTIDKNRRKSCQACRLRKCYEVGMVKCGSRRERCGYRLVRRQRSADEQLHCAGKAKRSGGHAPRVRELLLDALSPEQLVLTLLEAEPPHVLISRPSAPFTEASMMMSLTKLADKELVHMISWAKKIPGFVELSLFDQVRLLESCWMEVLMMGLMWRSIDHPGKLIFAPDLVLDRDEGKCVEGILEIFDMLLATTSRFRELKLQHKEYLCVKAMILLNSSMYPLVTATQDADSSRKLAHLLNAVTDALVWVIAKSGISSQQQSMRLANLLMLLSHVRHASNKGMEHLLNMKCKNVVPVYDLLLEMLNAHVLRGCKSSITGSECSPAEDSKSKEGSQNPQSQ
Sequence of Estrogen receptor (Homo sapiens) (P03372 whole entry, looked up): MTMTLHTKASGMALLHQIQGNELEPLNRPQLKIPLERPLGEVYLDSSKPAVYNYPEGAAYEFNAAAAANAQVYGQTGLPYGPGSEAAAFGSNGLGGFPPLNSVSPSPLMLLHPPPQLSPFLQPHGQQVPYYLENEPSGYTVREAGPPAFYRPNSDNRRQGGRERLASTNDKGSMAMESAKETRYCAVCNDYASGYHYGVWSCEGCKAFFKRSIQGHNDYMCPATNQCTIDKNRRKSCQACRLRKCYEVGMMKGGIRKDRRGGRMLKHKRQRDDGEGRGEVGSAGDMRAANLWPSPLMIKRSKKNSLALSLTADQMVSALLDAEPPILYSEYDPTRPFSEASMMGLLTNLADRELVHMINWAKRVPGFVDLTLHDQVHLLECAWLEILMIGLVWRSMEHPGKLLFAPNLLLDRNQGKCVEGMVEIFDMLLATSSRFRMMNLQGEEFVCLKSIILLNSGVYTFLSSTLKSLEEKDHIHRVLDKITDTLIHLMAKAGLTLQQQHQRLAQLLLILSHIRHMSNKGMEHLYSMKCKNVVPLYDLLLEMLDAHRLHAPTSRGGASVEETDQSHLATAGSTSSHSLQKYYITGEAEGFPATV
Sequence of Androgen receptor (Homo sapiens) (P10275 whole entry, looked up): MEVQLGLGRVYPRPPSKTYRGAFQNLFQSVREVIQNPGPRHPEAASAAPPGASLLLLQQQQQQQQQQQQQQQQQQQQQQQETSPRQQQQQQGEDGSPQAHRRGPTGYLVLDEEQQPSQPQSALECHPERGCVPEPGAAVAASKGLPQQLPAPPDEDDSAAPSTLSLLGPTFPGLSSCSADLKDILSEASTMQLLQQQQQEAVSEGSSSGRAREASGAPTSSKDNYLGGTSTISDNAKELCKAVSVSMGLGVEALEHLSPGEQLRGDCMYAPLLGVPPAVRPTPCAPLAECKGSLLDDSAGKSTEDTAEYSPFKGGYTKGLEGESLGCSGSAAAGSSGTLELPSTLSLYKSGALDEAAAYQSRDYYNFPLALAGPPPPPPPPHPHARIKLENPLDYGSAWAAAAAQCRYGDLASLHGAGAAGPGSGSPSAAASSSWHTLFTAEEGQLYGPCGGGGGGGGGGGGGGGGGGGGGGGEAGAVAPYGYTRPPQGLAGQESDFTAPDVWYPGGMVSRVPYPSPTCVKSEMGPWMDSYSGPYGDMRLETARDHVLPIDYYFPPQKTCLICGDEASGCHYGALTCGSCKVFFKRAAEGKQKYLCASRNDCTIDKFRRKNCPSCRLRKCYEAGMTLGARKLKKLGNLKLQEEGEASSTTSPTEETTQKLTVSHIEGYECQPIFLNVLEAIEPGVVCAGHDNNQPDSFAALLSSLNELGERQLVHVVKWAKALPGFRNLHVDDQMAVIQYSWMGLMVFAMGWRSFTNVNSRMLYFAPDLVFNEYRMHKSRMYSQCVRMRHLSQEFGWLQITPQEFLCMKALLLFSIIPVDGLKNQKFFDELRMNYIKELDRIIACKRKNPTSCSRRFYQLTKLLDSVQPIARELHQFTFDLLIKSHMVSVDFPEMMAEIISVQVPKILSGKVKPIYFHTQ

| Compound | outcome [1] | outcome [2] | Potency [3] | outcome [4] | Potency [5] | outcome [6] | Potency [7] | Potency [8] | Potency [9] | Potency [10] | Potency [11] | Potency [12] | Potency [13] | outcome [14] | outcome [15] | Potency [16] | Potency [17] | Potency [18] | Potency [19] |
| --- | --- | --- | --- | --- | --- | --- | --- | --- | --- | --- | --- | --- | --- | --- | --- | --- | --- | --- | --- |
| CC1=NNC(=O)N(/N=C/c2cccnc2)C1 | inactive | inactive | inactive | inactive | inactive | inactive | inactive | inactive | inactive | inactive | inactive | inactive | – | – | – | – | – | – | – |
| CCN(CC)C(=O)[C@@H]1C=C2c3cccc4[nH]cc(c34)C[C@H]2N(C)C1 | – | inactive | inactive | inactive | – | – | – | inactive | inactive | – | inactive | – | inactive | inactive | inactive | inactive | – | – | – |
| CC(N)=S | inactive | inactive | inactive | inactive | inactive | inactive | inactive | inactive | inactive | inactive | inactive | inactive | – | – | – | – | inactive | – | – |
| O=C(CCN1CC1)OCC(CO)(COC(=O)CCN1CC1)COC(=O)CCN1CC1 | inactive | inactive | inactive | inactive | inactive | inactive | inactive | – | inactive | inactive | inactive | inactive | – | – | – | – | – | – | – |
| ClCC(Cl)Cl | inactive | inactive | inactive | inactive | inactive | inactive | inactive | – | inactive | inactive | inactive | inactive | – | – | – | – | inactive | inactive | – |
| CC1CCC(=O)O1 (stereo not drawn) | inactive | inactive | inactive | inactive | inactive | inactive | inactive | – | inactive | – | inactive | inactive | – | – | – | – | inactive | inactive | – |
| O=[N+]([O-])c1cc(Cl)c(Cl)c(Cl)c1 | inactive | – | inactive | inactive | inactive | – | inactive | inactive | 54 µM (active) | inactive | inactive | inactive | inactive | – | inactive | inactive | inactive | inactive | – |
| CCOP(=S)(Oc1cnc(C(C)(C)C)nc1)OC(C)C (stereo not drawn) | – | inactive | inactive | inactive | inactive | inactive | inactive | – | inactive | – | inactive | – | – | – | – | – | inactive | inactive | – |
| CCCSP(=S)(OCC)Oc1ccc(Cl)cc1Cl (stereo not drawn) | – | inactive | inactive | inactive | inactive | inactive | inactive | – | inactive | – | inactive | – | inactive | – | – | inactive | inactive | inactive | – |
| CC(C)[N+](=O)[O-] | – | inactive | inactive | inactive | inactive | inactive | inactive | – | inactive | inactive | inactive | inactive | – | – | – | – | inactive | inactive | – |
| Fc1ccc(C2(Cn3cncn3)OC2c2ccccc2Cl)cc1 (stereo not drawn) | – | inactive | inactive | inactive | inactive | inactive | – | 30.6 µM (active) | inactive | – | – | inactive | – | – | inactive | inactive | inactive | – | – |
| CCNc1nc(NC(C)C)nc(OC)n1 | – | inactive | inactive | inactive | inactive | inactive | inactive | – | inactive | inactive | inactive | inactive | – | – | – | – | inactive | inactive | – |
| CN(N=O)C(N)=O | – | inactive | inactive | inactive | inactive | – | inactive | inactive | inactive | inactive | inactive | – | – | – | inactive | – | inactive | – | – |
| O=C(Nc1ccccc1)N(Cc1ccc(Cl)cc1)C1CCCC1 | – | inactive | inactive | inactive | – | inactive | – | 24.3 µM (active) | 68.6 µM (active) | – | inactive | inactive | – | – | inactive | – | – | inactive | – |
| CSc1nc(N=[N+]=[N-])nc(NC(C)C)n1 | – | inactive | inactive | inactive | inactive | inactive | – | – | inactive | inactive | inactive | inactive | inactive | – | – | inactive | inactive | inactive | – |
| O=C(NCO)NCO | – | inactive | inactive | inactive | inactive | inactive | inactive | – | inactive | inactive | inactive | inactive | inactive | – | – | inactive | inactive | inactive | – |
| N#CCBr | – | inactive | inactive | inactive | inactive | inactive | – | inactive | inactive | inactive | inactive | inactive | inactive | – | – | inactive | inactive | inactive | – |
| OCCBr | – | inactive | inactive | inactive | inactive | inactive | inactive | inactive | inactive | inactive | inactive | inactive | inactive | – | inactive | inactive | – | inactive | – |
| CNC(=O)O/N=C(\C)SC | – | inactive | inactive | inactive | inactive | – | inactive | inactive | inactive | – | inactive | inactive | – | – | inactive | – | inactive | inactive | – |
| N#CCCC#N | – | inactive | inactive | inactive | inactive | inactive | inactive | inactive | inactive | – | inactive | – | inactive | – | inactive | inactive | inactive | – | – |
| CN/C(=N\[N+](=O)[O-])NCC1CCOC1 (stereo not drawn) | – | inactive | inactive | inactive | inactive | inactive | inactive | inactive | inactive | inactive | inactive | inactive | – | – | inactive | – | inactive | inactive | – |
| c1cc[c]([Hg][c]2ccccc2)cc1 | – | inactive | 2.43 µM (active) | inactive | inactive | inactive | 0.545 µM (active) | inactive | inactive | inactive | inactive | inactive | inactive | – | inactive | – | – | – | inactive |
